# Source: PubChem BioAssay (Tox21)
# Records with an inconclusive call do not appear. Entries that show only a call come without a potency. Activity calls are given as the source filed them. Unless noted, calls follow the shape of the dose curve; as a rule, active = well fitted curve in the direction sought with a large enough effect in the repeat runs; inconclusive = weak or mixed curves; inactive = no such curve, though single readings can be large; an effect the other way counts as inactive or inconclusive.
# Experiments:
# [1] = qHTS assay to identify small molecule antagonists of the thyroid receptor (TR) signaling pathway - cell viability counter screen (AID 743064); also: nearly all actives have a fitted effect of over 50% in size
# Summary of the method: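 In-well cytotoxicity read by CellTiter-Fluor (30 min, 37 C) following 23.5 h exposure of GH3 cells bearing a TRE-luciferase sensor. Compounds were added alongside 1 nM (final) T3 to drive TR transactivation.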
# [2] = qHTS assay to identify small molecule antagonists of the thyroid receptor (TR) signaling pathway (AID 743065); also: series mostly up to about 70 µM; nearly all actives have a fitted effect of over 55% in size
# Summary of the method: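 GH3.TRE-Luc rat pituitary cells carrying two TR response elements driving luciferase were plated for 4 h, given compound plus 1 nM T3 (final), and incubated 23.5 h at 37 C. ONE-Glo luminescence measured reporter inhibition; CellTiter-Fluor fluorescence tracked cytotoxicity.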
# [3] = tested on: thyroid hormone receptor (rat, GH3 cells); test: qHTS assay to identify small molecule agonists of the thyroid receptor (TR) signaling pathway (AID 743066; calls by dose curve; also: potency is read from the fitted curve at half-maximal effect)
# [4] = molecular target: Estrogen receptor (Homo sapiens) (UniProt P03372); test: qHTS assay to identify small molecule antagonists of the estrogen receptor alpha (ER-alpha) signaling pathway (AID 743069; active = well fitted curve in the direction sought with a large enough effect in the signal ratio in the repeat runs, not every such curve was filed as active; the % refers to the signal ratio)
# Summary of the method: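 Screening used a UAS-driven beta-lactamase reporter integrated into HEK293 cells expressing ER-alpha, stimulated with 17beta-estradiol alongside test compounds over 18 hr at 37C; signal came from LiveBLAzer B/G FRET fluorescence.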
# [5] = qHTS assay to identify small molecule antagonists of the estrogen receptor alpha (ER-alpha) signaling pathway - cell viability counter screen (AID 743074; calls by dose curve; also: nearly all actives have a fitted effect of over 45% in size)
# [6] = molecular target: Estrogen receptor (Homo sapiens) (UniProt P03372); test: qHTS assay to identify small molecule agonists of the estrogen receptor alpha (ER-alpha) signaling pathway using the BG1 cell line (AID 743079); also: nearly all actives have a fitted effect of over 20% in size; also: potency is read from the fitted curve at half-maximal effect
# [7] = qHTS assay to identify small molecule antagonists of the estrogen receptor alpha (ER-alpha) signaling pathway using the BG1 cell line - cell viability counter screen (AID 743081);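 also: compound given together with 17beta-estradiol as the ER stimulus; series mostly up to about 70 µM; nearly all actives have a fitted effect of over 45% in size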
# Aromatase (Homo sapiens) = Aromatase (Homo sapiens) (UniProt P11511); test: qHTS assay to identify aromatase inhibitors (AID 743083); also: series mostly up to about 70 µM; nearly all actives have a fitted effect of over 55% in size
# [8] = qHTS assay to identify aromatase inhibitors - cell viability counter screen (AID 743084);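 also: cells stimulated with testosterone during compound exposure; nearly all actives have a fitted effect of over 55% in size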
# [9] = molecular target: Aryl hydrocarbon receptor (Homo sapiens) (UniProt P35869); test: qHTS assay to identify small molecule that activate the aryl hydrocarbon receptor (AhR) signaling pathway (AID 743085); also: nearly all actives have a fitted effect of over 15% in size; also: potency is read from the fitted curve at half-maximal effect;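 as to activation: HG2L7.5c1 human HepG2 liver cells with stably integrated DRE-driven firefly reporter; series mostly up to about 70 µM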
# Summary of the method: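 Luminescence (ONE-Glo) from a dioxin-responsive-element luciferase reporter in HG2L7.5c1 HepG2 cells after 24 hr compound exposure at 37C; viability measured by CellTiter-Fluor fluorescence beforehand.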
# [10] = qHTS assay to identify small molecule that activate the aryl hydrocarbon receptor (AhR) signaling pathway - cell viability counter screen (AID 743086);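 also: HepG2 liver cells carrying the AhR DRE luciferase reporter; series mostly up to about 70 µM; nearly all actives have a fitted effect of over 45% in size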
# Summary of the method: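 HepG2-AhR-luc (HG2L7.5c1) cells, 4000/well, were preincubated 5 h at 37C, exposed to compound in qHTS format for 24 hr at 37C, then given CellTiter-Fluor for 30 min; viability was read as fluorescence in the reporter wells.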
# [11] = molecular target: Peroxisome proliferator-activated receptor gamma (Homo sapiens) (UniProt P37231); test: qHTS assay to identify small molecule agonists of the peroxisome proliferator-activated receptor gamma (PPARg) signaling pathway (AID 743094; active = well fitted activation curve with a large enough effect in the signal ratio in the repeat runs, not every such curve was filed as active; the % refers to the signal ratio)
# Summary of the method: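 Cells from the PPARg UAS-bla HEK293H line are plated and incubated 5 h at 37C. Compounds in DMSO are pinned in and left 17 h at 37C. LiveBLAzer B/G substrate is then added for 1 h at room temperature before fluorescence is measured.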
# [12] = molecular target: Peroxisome proliferator-activated receptor gamma (Homo sapiens) (UniProt P37231); test: qHTS assay to identify small molecule antagonists of the peroxisome proliferator-activated receptor gamma (PPARg) signaling pathway (AID 743191; calls by dose curve; also: series mostly up to about 63 µM; nearly all actives have a fitted effect of over 30% in size)
# Summary of the method: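 GeneBLAzer PPARg UAS-bla HEK293H cells carrying a UAS-driven beta-lactamase reporter were plated at 3000 cells/well, preincubated 5 h at 37C, then given compound for 17 h at 37C; LiveBLAzer B/G FRET substrate was read after 1 h at room temperature.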
# [13] = qHTS assay to identify small molecule antagonists of the peroxisome proliferator-activated receptor gamma (PPARg) signaling pathway - cell viability counter screen (AID 743194); details: Potency: co-treated with 50 nM rosiglitazone; also: nearly all actives have a fitted effect of over 55% in size
# Summary of the method: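 PPARg-UAS-bla HEK293H cells were plated, rested 5 h at 37 C, then treated with compounds plus rosiglitazone (50 nM final) for 17 h at 37 C; viability was then read by CellTiter-Glo luminescence after 30 min at room temperature.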
# [14] = qHTS assay for small molecule agonists of the antioxidant response element (ARE) signaling pathway - cell viability counter screen (AID 743203; calls by dose curve; also: nearly all actives have a fitted effect of over 55% in size)
# Summary of the method: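 Cytotoxicity was tested in parallel with the ARE reporter screen. ARE-bla HepG2 cells were exposed to compounds for 16 hrs, and viability was taken from CellTiter-Glo luminescence.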
# [15] = qHTS assay for small molecule activators of the heat shock response signaling pathway - cell viability counter screen (AID 743209); also: nearly all actives have a fitted effect of over 50% in size
# Summary of the method: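 Cytotoxicity counter screen run in parallel with the HSE beta-lactamase reporter, using the same wells. HeLa HSE-bla cells received compound for 5 h at 37 C; ATP-based CellTiter-Glo luminescence was measured after 30 min at room temperature.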
# [16] = qHTS assay for small molecule activators of the heat shock response signaling pathway (AID 743210; active = well fitted activation curve with a large enough effect in the signal ratio in the repeat runs, with a control signal flat, not every such curve was filed as active; the % refers to the signal ratio;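 also: HeLa cells with beta-lactamase reporter driven by heat shock elements; series mostly up to about 63 µM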)
# Summary of the method: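 Activation of heat shock element-controlled beta-lactamase expression is measured in HeLa cells by LiveBLAzer FRET fluorescence, with compound exposure lasting 5 h at 37 C and substrate loading 2.5 h at room temperature.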
# [17] = molecular target: Estrogen receptor (Homo sapiens) (UniProt P03372); test: qHTS assay to identify small molecule agonists of the estrogen receptor alpha (ER-alpha) signaling pathway (AID 743075; calls by dose curve)
# [18] = qHTS assay to identify small molecule antagonists of the estrogen receptor alpha (ER-alpha) signaling pathway using the BG1 cell line (AID 743080; calls by dose curve; also: series mostly up to about 70 µM; nearly all actives have a fitted effect of over 25% in size)
# Summary of the method: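 Antagonist mode: compounds in DMSO were pinned onto BG1-Luc-4E2 cells alongside 17beta-estradiol agonist, incubated 21.5 h, and ERE-driven luciferase measured with ONE-Glo. Cytotoxicity was multiplexed using CellTiter-Fluor fluorescence.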
# [19] = qHTS assay for small molecule agonists of the antioxidant response element (ARE) signaling pathway (AID 743202; active = well fitted activation curve with a large enough effect in the signal ratio in the repeat runs, not every such curve was filed as active; the % refers to the signal ratio)
# Summary of the method: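 Steps: seed ARE-bla HepG2 cells (2,000/well); incubate 5 h at 37 C; add compounds by pin tool; incubate 16 h at 37 C; add FRET substrate; read fluorescence after 2 h at RT.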
# Aromatase (Homo sapiens), sequence (P11511 whole entry, looked up): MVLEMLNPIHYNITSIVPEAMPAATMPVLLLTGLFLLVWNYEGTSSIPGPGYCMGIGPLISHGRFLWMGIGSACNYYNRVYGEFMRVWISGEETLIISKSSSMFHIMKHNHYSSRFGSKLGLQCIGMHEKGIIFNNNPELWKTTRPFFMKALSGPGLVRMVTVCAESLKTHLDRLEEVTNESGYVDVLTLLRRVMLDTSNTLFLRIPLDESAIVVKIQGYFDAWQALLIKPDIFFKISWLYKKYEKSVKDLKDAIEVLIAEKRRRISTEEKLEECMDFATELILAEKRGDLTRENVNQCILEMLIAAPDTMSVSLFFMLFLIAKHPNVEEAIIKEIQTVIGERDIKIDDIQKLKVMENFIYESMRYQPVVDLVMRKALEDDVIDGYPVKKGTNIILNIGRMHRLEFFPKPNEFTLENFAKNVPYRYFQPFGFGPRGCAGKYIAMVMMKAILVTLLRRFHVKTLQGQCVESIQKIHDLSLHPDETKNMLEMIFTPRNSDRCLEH
# Peroxisome proliferator-activated receptor gamma (Homo sapiens), sequence (P37231 whole entry, looked up): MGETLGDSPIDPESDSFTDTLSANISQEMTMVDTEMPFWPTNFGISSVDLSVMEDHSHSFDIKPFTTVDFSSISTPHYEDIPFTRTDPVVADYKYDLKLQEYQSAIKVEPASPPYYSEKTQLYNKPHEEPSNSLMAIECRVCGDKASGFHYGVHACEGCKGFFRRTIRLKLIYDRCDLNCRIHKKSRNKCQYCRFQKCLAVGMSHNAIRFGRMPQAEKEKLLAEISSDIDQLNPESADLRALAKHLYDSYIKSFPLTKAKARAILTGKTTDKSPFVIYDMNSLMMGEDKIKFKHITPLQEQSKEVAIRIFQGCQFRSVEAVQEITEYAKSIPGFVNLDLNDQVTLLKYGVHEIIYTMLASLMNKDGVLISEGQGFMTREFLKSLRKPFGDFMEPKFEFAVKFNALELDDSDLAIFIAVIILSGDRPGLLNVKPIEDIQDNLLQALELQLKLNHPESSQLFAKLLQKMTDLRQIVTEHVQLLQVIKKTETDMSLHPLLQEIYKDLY
# Estrogen receptor (Homo sapiens), sequence (P03372 whole entry, looked up): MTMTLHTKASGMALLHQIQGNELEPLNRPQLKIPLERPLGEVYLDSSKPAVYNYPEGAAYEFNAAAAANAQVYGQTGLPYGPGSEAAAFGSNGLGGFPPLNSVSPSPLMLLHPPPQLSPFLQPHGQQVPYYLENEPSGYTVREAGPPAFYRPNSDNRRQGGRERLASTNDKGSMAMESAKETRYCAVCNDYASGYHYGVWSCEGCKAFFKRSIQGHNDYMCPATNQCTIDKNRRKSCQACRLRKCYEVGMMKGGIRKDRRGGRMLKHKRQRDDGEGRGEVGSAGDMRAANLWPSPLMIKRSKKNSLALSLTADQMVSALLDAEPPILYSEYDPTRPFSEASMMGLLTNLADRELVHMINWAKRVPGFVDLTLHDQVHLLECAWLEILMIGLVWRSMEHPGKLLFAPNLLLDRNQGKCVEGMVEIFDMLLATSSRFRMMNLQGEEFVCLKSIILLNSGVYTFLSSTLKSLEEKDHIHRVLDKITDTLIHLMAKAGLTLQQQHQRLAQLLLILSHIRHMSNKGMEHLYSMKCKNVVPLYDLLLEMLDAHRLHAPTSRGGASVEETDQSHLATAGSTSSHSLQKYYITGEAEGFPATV
# Aryl hydrocarbon receptor (Homo sapiens), sequence (P35869 whole entry, looked up): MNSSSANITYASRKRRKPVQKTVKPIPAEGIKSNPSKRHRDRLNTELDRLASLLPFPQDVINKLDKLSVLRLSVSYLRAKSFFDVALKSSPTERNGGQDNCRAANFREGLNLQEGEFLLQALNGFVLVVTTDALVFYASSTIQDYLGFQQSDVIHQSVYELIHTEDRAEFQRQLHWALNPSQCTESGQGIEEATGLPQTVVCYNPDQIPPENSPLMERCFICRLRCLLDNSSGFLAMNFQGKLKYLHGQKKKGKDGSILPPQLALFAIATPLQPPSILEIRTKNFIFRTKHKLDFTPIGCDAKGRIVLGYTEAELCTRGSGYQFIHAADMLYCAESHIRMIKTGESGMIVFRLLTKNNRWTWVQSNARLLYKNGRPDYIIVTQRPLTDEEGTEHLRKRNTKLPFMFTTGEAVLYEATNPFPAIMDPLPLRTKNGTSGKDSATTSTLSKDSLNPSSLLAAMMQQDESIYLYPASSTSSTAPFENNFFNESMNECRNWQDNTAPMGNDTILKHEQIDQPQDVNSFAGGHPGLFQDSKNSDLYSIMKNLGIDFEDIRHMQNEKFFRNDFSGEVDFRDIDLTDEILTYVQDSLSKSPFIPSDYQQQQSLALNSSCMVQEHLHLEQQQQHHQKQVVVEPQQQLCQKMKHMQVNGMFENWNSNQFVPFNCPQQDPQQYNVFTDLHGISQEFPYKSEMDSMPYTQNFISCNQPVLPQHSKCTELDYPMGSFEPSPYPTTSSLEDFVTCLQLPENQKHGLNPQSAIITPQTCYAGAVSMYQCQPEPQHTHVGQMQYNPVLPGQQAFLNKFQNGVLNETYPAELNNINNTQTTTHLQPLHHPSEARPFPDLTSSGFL
SMILES,Potency [1],Potency [2],Potency [3],Potency [4],Potency [5],Potency [6],Potency [7],Potency (Aromatase (Homo sapiens)),Potency [8],Potency [9],Potency [10],Potency [11],Potency [12],Potency [13],Potency [14],Potency [15],Potency [16],Potency [17],Potency [18],Potency [19]
Nc1ccc2c(c1)Cc1ccccc1-2,inactive,inactive,inactive,inactive,inactive,4.3 µM (active),inactive,inactive,inactive,68.2 µM (active),inactive,inactive,inactive,inactive,inactive,inactive,inactive,–,–,–
C=C(C)C(=O)OCCCCOC(=O)C(=C)C,inactive,inactive,inactive,–,inactive,inactive,inactive,–,inactive,inactive,inactive,inactive,–,inactive,inactive,inactive,inactive,inactive,inactive,–
Clc1ccccc1,inactive,inactive,inactive,–,inactive,inactive,inactive,inactive,inactive,inactive,inactive,inactive,–,inactive,inactive,inactive,inactive,inactive,–,inactive
OCCSSCCO,inactive,inactive,inactive,–,inactive,inactive,inactive,inactive,inactive,inactive,inactive,inactive,–,inactive,inactive,inactive,inactive,inactive,inactive,–
CC[N+]1(CCOC(=O)C(O)(c2ccccc2)c2ccccc2)CCCCC1,inactive,inactive,inactive,inactive,inactive,8.41 µM (active),inactive,inactive,inactive,–,inactive,inactive,inactive,inactive,inactive,inactive,inactive,–,inactive,–
COC(=O)C1(O)c2ccccc2-c2ccccc21,inactive,inactive,inactive,inactive,inactive,inactive,inactive,inactive,inactive,inactive,inactive,–,–,inactive,inactive,inactive,–,inactive,–,–
CCOC(=O)c1cn2nc(OP(=S)(OCC)OCC)cc2nc1C,inactive,inactive,inactive,–,inactive,inactive,inactive,inactive,inactive,–,inactive,–,–,inactive,inactive,inactive,–,inactive,inactive,–
CCCCCCCCCCCCN(C)C,inactive,inactive,inactive,–,inactive,inactive,inactive,inactive,inactive,inactive,inactive,inactive,–,–,inactive,inactive,inactive,inactive,inactive,–
Cc1ccc2c(C)cccc2c1,inactive,inactive,inactive,–,inactive,inactive,inactive,inactive,inactive,inactive,inactive,–,inactive,inactive,inactive,inactive,inactive,inactive,inactive,–
O=C(Cl)OCCOCCOC(=O)Cl,inactive,inactive,27.3 µM (active),inactive,–,inactive,inactive,inactive,inactive,inactive,inactive,inactive,–,inactive,inactive,inactive,–,inactive,inactive,–
CCCC(C)(COC(N)=O)COC(=O)NC(C)C (centres undefined),inactive,inactive,inactive,–,inactive,inactive,inactive,inactive,inactive,inactive,inactive,inactive,inactive,inactive,inactive,inactive,inactive,inactive,–,inactive
C[N+]1(CCC(C(N)=O)(c2ccccc2)c2ccccc2)CCCCC1,inactive,inactive,inactive,–,inactive,inactive,inactive,inactive,inactive,inactive,inactive,inactive,inactive,inactive,inactive,inactive,inactive,inactive,inactive,–
OCC1CO1 (centres undefined),inactive,inactive,inactive,–,inactive,inactive,inactive,inactive,inactive,inactive,inactive,inactive,inactive,inactive,inactive,inactive,inactive,inactive,inactive,inactive
CCOP(=S)(OCC)SCSc1cc(Cl)ccc1Cl,inactive,inactive,inactive,inactive,inactive,–,inactive,inactive,inactive,inactive,inactive,inactive,–,inactive,inactive,inactive,inactive,inactive,–,inactive
CC(=O)OC(c1ccccc1)C(Cl)(Cl)Cl (centres undefined),inactive,inactive,inactive,inactive,inactive,–,inactive,–,inactive,–,inactive,inactive,–,inactive,inactive,inactive,inactive,inactive,–,inactive
